Rows were chosen to be rich in hits. Some 27% of all compounds tested hit in one or more screens of this group.
CYP2C9 inh = inhibitors of human CYP2C9; inhibition, % at 5 µM; CYP2C9 Supersomes, luciferin-H conversion, luminescence; hit rate 20% among 96,000; P11712;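 active = blocking of liver enzyme CYP2C9 beyond about 50% at 5 µM, limit read from the data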
Target sequence (P11712 whole entry, looked up): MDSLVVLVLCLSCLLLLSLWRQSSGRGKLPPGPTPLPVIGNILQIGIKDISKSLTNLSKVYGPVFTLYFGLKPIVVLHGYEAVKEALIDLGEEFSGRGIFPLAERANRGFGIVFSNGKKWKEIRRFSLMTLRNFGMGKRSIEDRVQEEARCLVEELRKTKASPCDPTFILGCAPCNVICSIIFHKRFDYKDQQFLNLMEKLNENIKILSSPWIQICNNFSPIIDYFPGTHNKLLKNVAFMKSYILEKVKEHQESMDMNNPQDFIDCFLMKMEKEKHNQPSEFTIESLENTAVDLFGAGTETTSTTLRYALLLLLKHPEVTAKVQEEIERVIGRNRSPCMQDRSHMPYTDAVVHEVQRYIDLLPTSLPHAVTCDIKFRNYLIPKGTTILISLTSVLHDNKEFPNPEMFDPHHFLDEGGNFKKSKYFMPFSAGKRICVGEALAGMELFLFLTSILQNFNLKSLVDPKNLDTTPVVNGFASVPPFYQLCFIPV
Cav32 inh = blocks human Cav3.2 T-type calcium channel; B-score at 10 µM; Cav3.2-expressing cells, Fluo-4 calcium fluorescence FDSS; hits give low values; hit rate 4% among 100,000;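 active = single-dose well whose peak fluorescence ratio is a statistical outlier from its plate by either plate-standardised score or position-corrected B-score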
CYP2C19 inh = human CYP2C19 inhibition; P33261; CYP2C19 Supersomes, luciferin-H EGE luminescence, 30 min; inhibition, % at 5 µM; hit rate 21% among 96,000; AID 778;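 active = CYP2C19 inhibition above a set limit at 5 µM in the primary screen, cut at about 50% in these data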;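 note: plate controls were negative control wells for no effect and 2.5 mM tranylcypromine positive control for full effect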
CYP2C9 act = CYP2C9 (human) activation; activation factor at 5 µM; recombinant CYP2C9, luciferin-H conversion, luminescence; hits give high values; factor 1 = untreated enzyme, 0 = blocked; P11712; hit rate 1.4% among 96,000;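 active = activation factor of 2 or more for CYP2C9 at a 5 µM dose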;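 note: 0 = sulfaphenazole-blocked wells and 1 = vehicle-only wells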
CYP2C19 activ = increases human CYP2C19 enzyme activity | activation factor at 5 µM | 96,000 tested, under 10 active | P33261 | AID 1025 | recombinant CYP2C19, luciferin-H EGE luminescence; hits give high values; 0 = fully inhibited enzyme, 1 = untreated enzyme;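 active = activation factor of at least 2 at 5 µM in the primary screen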;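 note: 0 = wells with 2.5 mM tranylcypromine and 1 = vehicle-only wells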
Starred values were filed as active, the others as inactive.

What do the screens show for `CCOC(=O)C1=C(C)N=C2SC(C)C(=O)N2C1c1cccc(F)c1` (stereo not given)?
CYP2C9 inh: 25; Cav32 inh: -6.5*; CYP2C19 inh: 25; CYP2C9 act: 0.8; CYP2C19 activ: 0.8

What do the screens show for `O=C(COC(=O)C1(c2ccccc2F)CCCC1)N1CCOCC1`?
CYP2C9 inh: -29; Cav32 inh: 0.66; CYP2C19 inh: 5; CYP2C9 act: 1.3; CYP2C19 activ: 1

Results for CC1CCCC(C)N1C(=O)CSc1nnnn1Cc1ccccc1 (stereo not given) ?
CYP2C9 inh: 5; Cav32 inh: 0.17; CYP2C19 inh: 20; CYP2C9 act: 0.9; CYP2C19 activ: 0.8

What do the screens show for `O=C(Cn1cccc1C(=O)c1ccccc1)NCc1ccccc1`?
CYP2C9 inh: -16; Cav32 inh: -0.49; CYP2C19 inh: 42; CYP2C9 act: 1.2; CYP2C19 activ: 0.6

Results for Cc1oc(-c2ccccc2F)nc1CS(=O)CC(=O)NCc1ccc2c(c1)OCO2 (stereo not given) ?
CYP2C9 inh: 53*; Cav32 inh: 0.0077; CYP2C19 inh: 62*; CYP2C9 act: 0.5; CYP2C19 activ: 0.4

Results for O=c1c2ccccc2nnn1CSc1nnc(-c2cccc(S(=O)(=O)N3CCCCC3)c2)o1 ?
CYP2C9 inh: 81*; Cav32 inh: -0.99; CYP2C19 inh: 75*; CYP2C9 act: 0.2; CYP2C19 activ: 0.3

What do the screens show for `COc1ccccc1N1CCN(C(=O)c2cc(-c3ccc(Cl)cc3)on2)CC1`?
CYP2C9 inh: 14; Cav32 inh: -2.4; CYP2C19 inh: 5; CYP2C9 act: 0.9; CYP2C19 activ: 0.9

Results for Cc1ccc(NCCC(=O)c2ccc(Cl)cc2)cc1C ?
CYP2C9 inh: 5; Cav32 inh: -0.41; CYP2C19 inh: 59*; CYP2C9 act: 1; CYP2C19 activ: 0.4

Results for CCCc1nc(N)c(C#N)c(-c2cccnc2)c1CC ?
CYP2C9 inh: 24; Cav32 inh: 1.2; CYP2C19 inh: 61*; CYP2C9 act: 0.8; CYP2C19 activ: 0.4

Results for CSc1ccccc1-n1nnnc1SCC(=O)Nc1cc(C)ccc1C ?
CYP2C9 inh: -208; Cav32 inh: -2.8; CYP2C19 inh: 31; CYP2C9 act: 3.1*; CYP2C19 activ: 0.7

Results for COc1ccc2c(c1)C(c1ccc([N+](=O)[O-])cc1)=NNC(c1ccco1)=N2 ?
CYP2C9 inh: 26; CYP2C19 inh: 36; CYP2C9 act: 0.7; CYP2C19 activ: 0.6

How did O=C(COc1cccc(-n2cnnn2)c1)Nc1ccccc1 do in these assays?
Cav32 inh: -0.0041

What do the screens show for `COC(=O)c1cc2sccc2n1CC(=O)N1CCCc2ccccc21`?
CYP2C9 inh: 69*; Cav32 inh: -2.7; CYP2C19 inh: 83*; CYP2C9 act: 0.3; CYP2C19 activ: 0.2

How did Fc1cccc(Cl)c1CSc1nnc(COc2cccc3cccnc23)o1 do in these assays?
CYP2C9 inh: -23; Cav32 inh: -2.8; CYP2C19 inh: 96*; CYP2C9 act: 1.2; CYP2C19 activ: 0

Results for CC1CCN(C(=O)c2cc(F)c(F)cc2Cl)CC1 ?
Cav32 inh: 0.84

How did CCCn1nnnc1NCc1cccn1C do in these assays?
CYP2C9 inh: -7; Cav32 inh: 0.15; CYP2C19 inh: 8; CYP2C9 act: 1.1; CYP2C19 activ: 0.9

What do the screens show for `CC(NS(=O)(=O)c1ccccc1)C(=O)NCc1ccco1` (stereo not given)?
CYP2C9 inh: 3; Cav32 inh: 0.06; CYP2C19 inh: 44; CYP2C9 act: 1; CYP2C19 activ: 0.6

Results for Cc1oc(-c2cccc(Cl)c2)nc1CN1CCC(C(=O)NCc2cccnc2)CC1 ?
CYP2C9 inh: 6; Cav32 inh: 1.1; CYP2C19 inh: 1; CYP2C9 act: 0.9; CYP2C19 activ: 1

Results for CC(C)OCCCNC(=O)CN1CCN(Cc2ccccc2Cl)C1=O ?
CYP2C9 inh: 52*; Cav32 inh: 0.75; CYP2C19 inh: 9; CYP2C9 act: 0.5; CYP2C19 activ: 0.9

What do the screens show for `Clc1ccc(CN2CCC(c3nc4ccc(Cl)cc4[nH]3)CC2)cc1`?
CYP2C9 inh: 47; CYP2C19 inh: 47; CYP2C9 act: 0.5; CYP2C19 activ: 0.5
